# Measured values taken from ChEMBL document CHEMBL3988442, “University of Dundee, Small-Polar-MMV Screening Library” (2021).
# Among all 53,000 compounds or so, about 900 (1.7%) showed an effect of 50% or more. This excerpt belongs to a sample that is enriched for strong results.
# System: Mycobacterium tuberculosis
# Assay: Cornell - Phenotypic assay to identify agents that inhibit growth of Mycobacterium tuberculosis
# Format: functional
# Set-up: scale not given: direction of the effect not stated beside the values
# Conditions: 10 mM as filed; unlikely as a test dose
row,Compound,Percent Effect
1,Cc1nc(CCC(N)=O)cc(C2CCCCN2S(C)(=O)=O)n1 (configuration not stated),34.9%
2,O=C(c1ccc(F)cc1F)N(CC(F)(F)F)C1CCOCC1,37.88%
3,Cc1cc2[nH]c(O)nc2cc1NCc1ccccc1,38.01%
4,Cc1cc(C)nc(Nc2nccnc2C2CCCN(C(C)C)C2)n1 (configuration not stated),29.5%
5,CNC(=O)c1cccc(C2CNCCN2C(=O)C2CCNCC2)c1 (configuration not stated),0.2477%
6,O=c1[nH]c(CCN2CCN(CC(F)(F)F)CC2)nc2ccccc12,106.7%
7,CN(Cc1ccc(F)cc1)CC1(O)CCN(C(=O)c2ccccn2)C1 (configuration not stated),17.87%
8,CC(C)(C)n1cc(NC(=O)C2CN(Cc3ccccc3)CCO2)cn1 (configuration not stated),19.34%
9,Cc1cc(C)c(C(=O)N(C)CCN(C)C(=O)c2[nH]c(C)cc2C)[nH]1,1.614%
10,CC1c2cccn2CCN1C(=O)CCc1nc(-c2ccccc2)no1 (configuration not stated),50.68%
11,O=C(O)C(F)(F)F.O=C(O)C(F)(F)F.c1cncc(-c2ccc3c(c2)CCC32CCN(Cc3nccs3)CC2)c1,61.89%
12,COc1ccccc1NCc1cscn1.Cl,16.2%
13,CCOC(=O)C(C)NC(=O)CCc1ccc(F)cc1 (configuration not stated),12.11%
14,Cn1ccc2ccc(C(=O)NC3CCOC(C)(C)C3)cc21 (configuration not stated),33.83%
15,Cc1ccc(S(=O)(=O)NCCc2ccoc2)s1,103.3%
16,Cc1cc(-c2cnc(NC3CC3)nc2-c2ccoc2)on1,-15.23%
17,O=C(c1cc(C2CC2)[nH]n1)N1CCN(Cc2ccccc2)CC1,7.865%
18,CCC(NC(=O)Nc1ccc(OC)c(C)c1)c1noc(C)n1 (configuration not stated),-4.83%
19,COC(=O)c1ccn(CC(=O)Nc2nn(CC3CC3)c3ccccc23)n1,50.91%
20,CCC[C@H]1CN(c2nc(CO)cs2)C[C@@H]1NC(=O)C1(COC)CC1,20.53%
21,CCN1Cc2cc(OC)ccc2N(CC(C)(C)O)CCC1=O,-17.4%
22,c1ccc(-c2cccc(N3CCC(NCCc4cscn4)CC3)c2)cc1,93.63%
23,CN(C)[C@@H]1CN(Cc2ccccn2)C[C@H]1c1cn(C)c2ccccc12.Cl,54.37%

row,Compound,Percent Effect
1,Cc1cc(C)n(CC2CCCN2CCCc2nc3ccccc3o2)n1 (configuration not stated),14.18%
2,Cc1c(S(=O)(=O)NCC(C)C)cnn1C,-2.001%
3,Cn1ccnc1-c1nc(N2CCCCC2)ncc1-c1ccccc1F,56.75%
4,CN(C)C(=O)Cc1ccccc1NCc1cc(C#N)ccc1F,3.977%
5,Cn1cc(CN2CCCCC2c2ccc(-c3cnn(C)c3)nc2)cn1 (configuration not stated),0.8308%
6,NC(=O)c1cnc(NC2CCC(c3ccccc3)CC2)c(Cl)c1 (configuration not stated),57.03%
7,CCCSc1ncccc1C(=O)NCc1ccc(N(C)C)cc1,-11.44%
8,CC(C)C(=O)N1CCC(c2nc3ccccn3c2NC(C)(C)C)CC1,44.44%
9,c1cc(N2CCCCC2)ccc1-c1noc(CN2CCOCC2)n1,5.485%
10,O=C(O)C(F)(F)F.O=C(O)C(F)(F)F.c1csc(CN2CCC3(CC2)CCN(CC2CC2)CC3)n1,-43.47%
11,CCS(=O)(=O)N1CC(c2nc(-c3cccs3)no2)C1,8.063%
12,Cc1cccc(NS(=O)(=O)c2ccc(C#N)nc2)c1C#N,105.8%
13,Cc1cc(C)n2c(CNCc3ccc(OC(F)F)cc3)cnc2n1,-7.615%
14,COc1ccc(Oc2ccc(C(F)(F)F)cn2)cc1CN1CCCC1,50.99%
15,CCNC(=O)NCc1ccc(-n2ccc(C(F)(F)F)n2)cc1,21.88%
16,O=C(c1cc(C2CC2)n[nH]1)N1C[C@H]2CC[C@](O)(c3ccccc3F)[C@H]2C1,50.52%
17,O=C(CCn1cc(Cl)cn1)N1CCN(CC2CC2)[C@@H]2CS(=O)(=O)C[C@@H]21,-27.81%
18,CCN1CCc2cc(-c3cncn3CCNC3CCS(=O)(=O)C3)ccc21.Cl (configuration not stated),12.29%
19,COc1cc(C2CC(=O)Oc3cc(C)[nH]c(=O)c32)ccc1O (configuration not stated),15.79%
20,CCS(=O)(=O)Nc1ccn(Cc2ccc(F)cc2Cl)n1,28.06%
21,CCCn1cc(NC(=O)Nc2ccc(F)c(C(=O)NC)c2)cn1,69.43%
22,O=C(NCCC(=O)N1CCCC1)c1ccc(SCc2cccnc2)cc1,35.93%
23,Cc1noc(C)c1CN1C[C@@H](C(=O)O)[C@H](c2ccccc2)C1,23.54%

row,Compound,Percent Effect
1,Cc1nnc2n1CCN(C(=O)c1cc(C)n(-c3ccccc3)c1C)C2,-35.93%
2,O=C(O)C(F)(F)F.O=C1COC2(CCN(Cc3nccs3)CC2)CN1c1ccccc1,8.785%
3,CS(=O)(=O)N[C@H]1CCO[C@]2(CCN(C(=O)c3ccccn3)C2)C1.O=C(O)C(F)(F)F,4.539%
4,CCNC(=O)NC(=O)CNC(C)(C)c1ccc2c(c1)OCCO2,27.43%
5,Cc1cc(-c2cnc(NC3CC3)nc2-c2ccoc2C)on1,6.588%
6,O=C(Nc1ccnc2ccnn12)c1ccc(N2CCC(O)CC2)cc1,85.62%
7,CC(=O)N1CCC(c2ncc(C(=O)Nc3ccc(F)cc3)c(C)n2)CC1,4.765%
8,COc1ccc(-c2nc(CNCCn3cccn3)cs2)cc1,49.39%
9,COc1cc(-c2cc(N)ncn2)cc(OC)c1OC,14.69%
10,CC(NC(=O)OC(C)(C)C)c1nnc(S(=O)(=O)Cc2ccc(Cl)cc2)o1 (configuration not stated),103.3%
11,CCc1nc(CNC2CCN(c3ccc(OC)cc3)CC2)cs1,27.61%
12,Cn1cccc1C(O)CNC(=O)c1ccc(C(F)(F)F)cc1 (configuration not stated),56.65%
13,NC(=O)CN1CC(c2nc(C3CC3)no2)C1.O=C(O)C(=O)O,-1.644%
14,CCn1cc(NC(=O)CN2CCC(Oc3ccccc3C)CC2)c(C)n1,45.29%
15,COCCn1ccc2c(C(=O)O)cccc21,17.17%
16,Cc1cn([C@H]2CCNC[C@]2(C)O)c(=O)[nH]c1=O,34.03%
17,N#Cc1nccnc1N1CCC(Cc2ccccc2)C1 (configuration not stated),17.71%
18,Cc1cc(C(C)(O)CNC(=O)c2ccc(Br)o2)c(C)o1 (configuration not stated),53.63%
19,CC(Cn1cccn1)NCc1csc(-c2cccs2)n1 (configuration not stated),61.96%
20,CC(=O)N1CCCC1CCc1ccnc(-c2cncnc2)c1 (configuration not stated),56.86%
21,Cc1noc(-c2cnc(NCC3CCCO3)nc2-c2ccco2)c1C (configuration not stated),34.64%
22,COCC1CCN(C(=O)c2cn(Cc3ccccc3F)nn2)CC1,25.9%
23,Cc1nc([C@@H]2C[C@@H]3CCN(C(=O)Cc4ccsc4)C[C@H]3O2)no1,-0.3005%

row,Compound,Percent Effect
1,O=C(NCCc1coc(-c2ccc(F)cc2)n1)NC1CC1,9.97%
2,CC(C)CC(=O)Nc1ccc(Oc2ccsc2C(=O)O)cc1,38.91%
3,O=C(O)C(F)(F)F.O=C(O)C(F)(F)F.O=C(c1ccc(F)cc1)N1CCN2C[C@H](OCc3cccnc3)C[C@H]2C1,19.5%
4,Cc1ccc(CSc2ncc(Br)c(C(=O)O)n2)cc1,1.969%
5,O=C(NC(CO)CO)c1coc(COc2cccc(F)c2)n1,-12.31%
6,Cc1cc(C(=O)NCCN2CCCc3ccccc32)[nH]n1,-6.129%
7,CCOC(=O)CN1CC(c2nc(-c3ccsc3)no2)C1.O=C(O)C(=O)O,51.67%
8,Cc1cnn(CCNCc2csc(C)n2)c1,2.389%
9,Fc1cc(Cl)cnc1N1CCCC(c2nccn2Cc2ccccn2)C1 (configuration not stated),15.7%
10,COCC(=O)N1CCCC1(C(=O)N(C)C)c1cnccn1 (configuration not stated),19.92%
11,COc1ccc2c(c1)OCC(Cc1ccc(C)nc1N)C2 (configuration not stated),9.156%
12,Cn1ncc2c1CN(Cc1ccc(F)cc1)CC2COCC1CC1.O=C(O)C(F)(F)F.O=C(O)C(F)(F)F (configuration not stated),-21.09%
13,Cc1noc([C@H]2C[C@H]3OCC[C@H]3N(Cc3ccc4c(c3)OCO4)C2)n1.O=C(O)C(F)(F)F,10.54%
14,O=C(NCCNC(=O)c1scnc1Cl)c1ccccc1Cl,2.223%
15,Cc1nn2c(N3CCC(O)CC3)cc(-c3ccccc3)nc2c1C,72.96%
16,O=C(NCCC(O)c1ccoc1)Nc1cccs1 (configuration not stated),106.1%
17,Cc1ncc(C(=O)NCCNC(=O)c2ccccc2)s1,-13.65%
18,CCc1c(C)nc(SCc2ccccn2)[nH]c1=O,11.8%
19,Cc1cccnc1CN(C)C(C(=O)O)c1ccc(-n2cccn2)cc1 (configuration not stated),103.2%
20,Cc1cccc(CN2C[C@@H]3COC[C@]3(CNC(=O)C3CCC3)C2)c1.O=C(O)C(F)(F)F,0.1331%
21,Cc1nc[nH]c1CNCc1cccnc1N(C)C1CCCCC1,-125.1%
22,COc1ccccc1CNC(=O)CN(C)C(C)c1ccncn1 (configuration not stated),1.408%
23,Cc1ccccc1C(C(=O)NCCSC(C)C)N(C)C (configuration not stated),29.49%

row,Compound,Percent Effect
1,N#Cc1cc(NS(=O)(=O)c2cc(C(=O)O)cc(Cl)c2Cl)ccc1F,13.91%
2,Cc1ccc(Oc2cc(F)ccc2O[C@@H]2CCC[C@@H](N)[C@H]2O)cc1,30.66%
3,Cc1cccnc1CCNCC1(O)CCCN(CC2CCCCC2)C1=O (configuration not stated),-24.48%
4,COc1ccc(C2CN(c3ncccn3)CCN2C(C)=O)cc1 (configuration not stated),-24.16%
5,O=C(c1cc(C2CCCCC2)no1)N1C[C@H]2C[C@H](O)C[C@H]2C1,24.89%
6,COc1ccc(-n2c(SC)nc(O)c(Cc3ccccc3)c2=O)cc1,13.52%
7,Cc1ccc(OCC(=O)NS(=O)(=O)Cc2ccccc2)cc1,7.336%
8,COCCC(=O)NCc1ccc(-c2ncncc2C(=O)N(C)C)cc1,32.24%
9,CCCC(=O)NCCc1cc(NC)nc(-c2ccccn2)n1,8.218%
10,O=C1CO[C@H]2CN(Cc3cccc(F)c3F)C[C@@H]2N1C1CCOCC1,-21.84%
11,O=C(NCC1CCCO1)c1cc(-c2ccc3c(c2)CCO3)n[nH]1 (configuration not stated),-17.9%
12,CCn1cc(CN2CCC(c3ncc(Cl)cc3S(C)(=O)=O)CC2)c(C)n1,37.62%
13,CCO[C@H]1CO[C@@]2(CCN(Cc3ccc4c(c3)OCO4)C2)C1.O=C(O)C(F)(F)F,22.33%
14,Cc1cc(N2CCOCC2)ccc1NC(C)c1nc(C(C)(C)C)no1 (configuration not stated),76.4%
15,N#Cc1nc(COc2ccc3c(c2)OCO3)oc1NC1CC1,0.1825%
16,Cc1ccc(CC2CCCN2CC(=O)NCc2cccnc2)cc1 (configuration not stated),13.39%
17,CC(c1nc(C(C)(C)C)no1)N1CCN(Cc2ccco2)CC1 (configuration not stated),11.7%
18,CN1C(=O)CCc2cc(NS(=O)(=O)Cc3cccc(F)c3)ccc21,1.464%
19,Cc1cc(F)ccc1N1CCCC(NC2CCSCC2)C1=O (configuration not stated),-0.6719%
20,COc1cccc(OCC(=O)N2CCOc3ccncc32)c1,-4.09%
